Experiment [1] can be described thus: inhibitors of TNFa-induced NFkB p65 translocation, primary screen, imaging, HUVEC, MLSMR starter and 10KST1 sets (AID 438;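 active = inhibition above 20% together with a positive visual image hit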;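 note: compound added about 3h40 before a 20 min TNFalpha stimulation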;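 for inhibition: signal is the nuclear over cytoplasmic p65 intensity ratio per well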). The note with it: HUVEC TNFa-induced p65 nuclear translocation; cell count: measured here: nuclei count (cytotoxicity indicator), at 2.08 µM; inhibition: at 2 µM, stronger effect = higher value, 0% TNFa-plus-vehicle, 100% no-TNFa wells.
The nature of experiment [2]: reduction of polyQ htt aggregates in cells – imaging, exon1htt(103Q)mCFP cells, high-content imaging, primary screen (AID 483;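 active = visual image review flags a hit and inhibition of aggregation exceeds 20%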;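 note: compound exposure lasted 3 days before fixation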;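 for nuclei count: percent of the per-plate median nuclei count of sample wells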). The note with it: exon1htt(103Q)mCFP cell line, aggregate imaging, at 2 µM; inhibition of aggregation: stronger effect = higher value; nuclei count: measured here: cell count, toxicity.
A short description of experiment [3]: endothelial E-selectin expression blockers – imaging, HUVEC, immunofluorescence, MLSMR starter and 10KST1 sets, primary screen (AID 487;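 active = visually confirmed hit in the image check and inhibition above 20%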;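 for inhibition: signal is fraction of cell area covered by stained E-selectin grains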;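 for nuclei count: 100% = median nuclei count of all wells on the same plate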). The note with it: HUVEC TNFalpha-induced E-selectin immunofluorescence imaging, at 2 µM; inhibition: stronger effect = higher value; nuclei count: measured here: cell number, toxicity.
Experiment [4] concerns the target Voltage-gated potassium channel subunit beta-2 (Rattus norvegicus) (UniProt P62483). The experiment can be described thus: inhibitors of rat Kvbeta2 reductase activity – biochemical, NADPH fluorescence, primary screen (AID 622;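 active = fluorescence slope higher than the sample average by over 3 SD, cut at about -0.22 in these data, passing the limit was not always enough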;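 note: slope of raw intensity against log time taken from 70 to 1610 s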). The note with it: recombinant KvBeta, 4-cyanobenzaldehyde reduction, at 10 µM, stronger effect = higher value.
Experiment [5] has the same target. As to the kind of experiment: enhancers of rat Kvbeta2 NADPH turnover – biochemical, NADPH fluorescence, primary screen (AID 623;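 active = NADPH fluorescence slope more negative than the mean of all samples by about 3 SD, 99.7% confidence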;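 note: fluorescence intensity change per second fitted from 20 to 320 s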). The following applies: Recombinant KvBeta, NADPH fluorescence decrease slope, 10 min; at 10 µM; stronger effect = lower value.
For experiment [6], the target named is Alpha-2C adrenergic receptor (Homo sapiens) (UniProt P18825). As to the kind of experiment: compounds altering alpha2C-coupled GIRK flux – cell-based, HEK293 alpha2C/GIRK1/2, thallium flux, primary screen (AID 624;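 active = fluorescence slope after compound addition differing from the mean of all screened samples at 99.7% confidence, in either direction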;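 note: slope of fluorescence ratio to pre-addition baseline per second over 15 to 24 s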). The following applies: thallium flux BTC fluorescence, at 10 µM, actives lie on both sides.
Sequence of Alpha-2C adrenergic receptor (Homo sapiens) (P18825 whole entry, looked up): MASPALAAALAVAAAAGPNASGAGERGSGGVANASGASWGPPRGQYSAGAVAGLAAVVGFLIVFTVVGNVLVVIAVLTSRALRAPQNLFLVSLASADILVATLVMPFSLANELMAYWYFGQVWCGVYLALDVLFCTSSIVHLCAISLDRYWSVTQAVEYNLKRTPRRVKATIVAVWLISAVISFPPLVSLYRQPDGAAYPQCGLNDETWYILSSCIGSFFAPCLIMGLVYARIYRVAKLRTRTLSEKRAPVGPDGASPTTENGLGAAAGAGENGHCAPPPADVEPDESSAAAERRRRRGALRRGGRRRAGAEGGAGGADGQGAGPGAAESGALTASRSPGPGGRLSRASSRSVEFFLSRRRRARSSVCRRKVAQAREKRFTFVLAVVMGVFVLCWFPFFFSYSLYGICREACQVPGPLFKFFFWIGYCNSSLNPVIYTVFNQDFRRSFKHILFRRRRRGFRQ
Experiment [7] in a line: blockers of RIG-like receptor reporter activation – cell-based, Sendai virus stimulus, luciferase, 10K MLSCN set, TLR/RLR signaling modifier project, primary screen (AID 602276).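 Note: firefly luciferase from ISG56 promoter only with Renilla not read in this screen; 0% = Sendai virus plus DMSO and 100% = medium plus DMSO without virus.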 The following applies: HEK293 RL24 IRF3 luciferase reporter, at 10 µM, stronger effect = higher value. (In general: In a reporter assay the amount or activity of a reporter protein is the signal.)
Experiment [8] can be described thus: TLR3 IRF3 reporter activation blockers – cell-based, poly I:C stimulus, luciferase, 10K MLSCN set, primary screen (AID 602277;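 active = inhibition of the reporter signal at or above 50%; inactive = inhibition below 50%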). The following applies: HEK293-TLR3 RL24 IRF3 luciferase reporter, at 10 µM, stronger effect = higher value.

Each structure is given as a SMILES string. Activity calls are given as the source filed them.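 Rule for the calls, unless noted: active = inhibition at or above 50% at 10 µM; inactive = inhibition below 50%.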

Sequence of Voltage-gated potassium channel subunit beta-2 (Rattus norvegicus) (P62483 whole entry, looked up): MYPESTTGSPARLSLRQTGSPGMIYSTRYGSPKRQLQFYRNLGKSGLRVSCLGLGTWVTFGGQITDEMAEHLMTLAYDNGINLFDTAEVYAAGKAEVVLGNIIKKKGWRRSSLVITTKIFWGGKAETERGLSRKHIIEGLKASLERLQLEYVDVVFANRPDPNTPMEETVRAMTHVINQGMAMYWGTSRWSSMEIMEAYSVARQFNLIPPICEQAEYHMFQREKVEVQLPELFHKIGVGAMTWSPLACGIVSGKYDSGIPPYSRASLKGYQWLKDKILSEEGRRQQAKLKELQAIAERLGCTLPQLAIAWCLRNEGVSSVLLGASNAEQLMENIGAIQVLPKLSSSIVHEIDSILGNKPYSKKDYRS

In the case of `COC(=O)c1ccc2c(c1)nc(C)n2CCO`, in experiment [1], the cell count is 360. Also, the inhibition – broadly, the change of the read-out against control, counted positive when it falls – in experiment [1] was -4% (inactive); in experiment [3], -23.6% (inactive); in experiment [7], 5.24% (inactive); in experiment [8], 12.5% (inactive). The inhibition of aggregation in experiment [2] was -26% (inactive). Further, the nuclei count in experiment [2] is 139%; in experiment [3] it was 94.3%. In experiment [4], the fluorescence slope is -0.315 (inactive). The NADPH fluorescence slope in experiment [5] is -2.9e-05 (inactive). The slope in experiment [6] was 0.00466 (inactive).

For the compound `COc1ccc(-c2oc3ncn(CCN4CCOCC4)c(=N)c3c2-c2ccc(OC)cc2)cc1`, the cell count in experiment [1] worked out at 688. Besides, the inhibition in experiment [1] is -9.5% (inactive); in experiment [3] it was -16.4% (inactive); in experiment [7] it was 1.98% (inactive); in experiment [8] it was -0.246% (inactive). The inhibition of aggregation in experiment [2] was 17.4% (inactive). Further, the nuclei count in experiment [2] was determined as 75.4%; in experiment [3], 98%. Further, the fluorescence slope in experiment [4] was -0.32 (inactive). In addition, the NADPH fluorescence slope in experiment [5] was -6.6e-05 (inactive). Besides, the slope in experiment [6] is 0.00302 (inactive).

`COc1cccc(CNC(=O)C2CCN(C(=O)N(C)C)CC2)c1`: the cell count in experiment [1] is 569. Moreover, the inhibition in experiment [1] is 8.3% (inactive); in experiment [3] it was -15.7% (inactive); in experiment [7], 11.6% (inactive); in experiment [8] it was 32.8% (inactive). Moreover, the inhibition of aggregation in experiment [2] is -46.5% (inactive). In addition, the nuclei count in experiment [2] is 52.8%; in experiment [3] it was 109%. Moreover, the fluorescence slope in experiment [4] was -0.345 (inactive). In addition, the NADPH fluorescence slope in experiment [5] is -6.9e-05 (inactive). Moreover, the slope in experiment [6] is 0.00563 (inactive).

For the compound `CCn1c(SCC(=O)Nc2cc(C)ccc2C)nc2c(c1=O)SC(C)C2` (centres undefined), the cell count in experiment [1] was found to be 680. Moreover, the inhibition was -8.2% (inactive) in experiment [1], -39.2% (inactive) in experiment [3], -13.9% (inactive) in experiment [7] and 2.03% (inactive) in experiment [8]. Moreover, the inhibition of aggregation in experiment [2] was -17.3% (inactive). Further, the nuclei count was 98% in experiment [2] and 110% in experiment [3]. Moreover, the fluorescence slope in experiment [4] was -0.584 (inactive). Besides, the NADPH fluorescence slope in experiment [5] was -2.9e-05 (inactive). For the same compound, the slope in experiment [6] is 0.0063 (inactive).

Consider `COc1ccc2[nH]c(C)c(CCN3C(=O)OC(C)(C)C3(C)O)c2c1` (centres undefined), for which the cell count in experiment [1] is 754. Moreover, the inhibition was -4% (inactive) in experiment [1], -2.5% (inactive) in experiment [3], 6.33% (inactive) in experiment [7] and 23.6% (inactive) in experiment [8]. In addition, in experiment [2], the inhibition of aggregation is -15.3% (inactive). For the same compound, the nuclei count was 97.3% in experiment [2] and 111% in experiment [3]. Besides, in experiment [4], the fluorescence slope was -0.561 (inactive). Further, the NADPH fluorescence slope in experiment [5] was -4.3e-05 (inactive). The slope in experiment [6] is 0.00701 (inactive).

As for `O=C(NCC(=O)N(c1cnc2ccccc2c1)C(C(=O)NC1CCCC1)c1ccncc1)c1ccco1` (centres undefined), the cell count in experiment [1] was 501. In addition, the inhibition in experiment [1] was -7.1% (inactive); in experiment [3], -6.5% (inactive); in experiment [7], 15.1% (inactive); in experiment [8], 17.8% (inactive). Also, the inhibition of aggregation in experiment [2] is -3.6% (inactive). Moreover, the nuclei count in experiment [2] was 102%; in experiment [3] it was 107%. Also, the fluorescence slope in experiment [4] was -0.532 (inactive). In addition, the NADPH fluorescence slope in experiment [5] was 5.2e-05 (inactive). Moreover, in experiment [6], the slope was 0.00551 (inactive).

Consider `CC(C)C(NC(=O)OCc1ccccc1)C(=O)OCC(=O)NCc1ccco1` (centres undefined), for which the cell count in experiment [1] turned out to be 511. Moreover, the inhibition in experiment [1] is -2.9% (inactive); in experiment [3], 7.4% (inactive); in experiment [7], 0.314% (inactive); in experiment [8], 5.27% (inactive). For the same compound, in experiment [2], the inhibition of aggregation was -14.8% (inactive). Also, the nuclei count in experiment [2] came out at 114%; in experiment [3], 119%. Moreover, the fluorescence slope in experiment [4] was -0.366 (inactive). The NADPH fluorescence slope in experiment [5] is 2.2e-05 (inactive). In addition, in experiment [6], the slope is 0.00253 (inactive).

Consider `c1ccc(CSc2nnc(-c3cccs3)n2Cc2ccco2)cc1`, for which the cell count in experiment [1] is 601. For the same compound, the inhibition was -13.3% (inactive) in experiment [1], 51.5% (inactive) in experiment [3], -8.26% (inactive) in experiment [7] and -9.64% (inactive) in experiment [8]. Besides, the inhibition of aggregation in experiment [2] is -3.7% (inactive). Moreover, the nuclei count in experiment [2] and in experiment [3] was 102% each time. The fluorescence slope in experiment [4] is -0.488 (inactive). Also, in experiment [5], the NADPH fluorescence slope was 3.8e-06 (inactive). Besides, the slope in experiment [6] is 0.00593 (inactive).

Take `COc1ccc(Cn2nnnc2C(c2ccccn2)N2CCN(c3cc(Cl)ccc3C)CC2)cc1` (centres undefined): the cell count in experiment [1] came to 669. In addition, the inhibition in experiment [1] is -8% (inactive); in experiment [3], -18.4% (inactive); in experiment [7], 21.3% (inactive); in experiment [8], 37.4% (inactive). The inhibition of aggregation in experiment [2] is 2.5% (inactive). In addition, the nuclei count in experiment [2] came to 112%; in experiment [3], 104%. The fluorescence slope in experiment [4] is -0.217 (inactive). Besides, the NADPH fluorescence slope in experiment [5] is -1.3e-05 (inactive). Further, in experiment [6], the slope was 0.00703 (inactive).

As to `CCN(CC)CCN1C(=O)C(=O)/C(=C(/O)c2c(C)[nH]c(C(=O)OC)c2C)C1c1ccccc1OC` (centres undefined), in experiment [1], the cell count was found to be 280. Also, the inhibition in experiment [1] is 1% (inactive); in experiment [3], -11.7% (inactive); in experiment [7], 7.54% (inactive); in experiment [8], 34.9% (inactive). For the same compound, in experiment [2], the inhibition of aggregation is -20.7% (inactive). Also, the nuclei count in experiment [2] turned out to be 109%; in experiment [3], 101%. Also, the fluorescence slope in experiment [4] was -0.454 (inactive). The NADPH fluorescence slope in experiment [5] was -4.2e-05 (inactive). Also, in experiment [6], the slope is 0.00204 (inactive).

As for `CCOc1ccccc1NC(=O)NC1CCN(CC(=O)Nc2ccc3c(c2)OCCO3)CC1`, in experiment [1], the cell count worked out at 285. The inhibition in experiment [1] is -4.8% (inactive); in experiment [3], -0.8% (inactive); in experiment [7], 19.4% (inactive); in experiment [8] it was 26.5% (inactive). The inhibition of aggregation in experiment [2] was 2% (inactive). In addition, the results for the nuclei count in experiment [2] and in experiment [3] were 115% and 87.4%, respectively. For the same compound, the fluorescence slope in experiment [4] was -0.499 (inactive). Besides, the NADPH fluorescence slope in experiment [5] is 4.9e-05 (inactive). In experiment [6], the slope is 0.00583 (inactive).

For the compound `N#CC1=C(SCC(=O)NC2CCCCC2)NC(=O)CC1c1ccco1` (centres undefined), in experiment [1], the cell count was determined as 709. The inhibition in experiment [1] was -7.8% (inactive); in experiment [3] it was -10.6% (inactive); in experiment [7], 10.9% (inactive); in experiment [8], 14% (inactive). Besides, the inhibition of aggregation in experiment [2] was -1.4% (inactive). Moreover, the nuclei count in experiment [2] was determined as 62%; in experiment [3], 102%. Besides, the fluorescence slope in experiment [4] is -0.525 (inactive). In addition, the NADPH fluorescence slope in experiment [5] is -5.1e-05 (inactive). Moreover, in experiment [6], the slope was 0.00537 (inactive).

On to `COc1cc2[nH]c(=O)c(C(=O)NCCCN3CCCCC3)c(O)c2cc1OC`, for which, in experiment [1], the cell count worked out at 637. The inhibition in experiment [1] is -24.5% (inactive); in experiment [3], 15.9% (inactive); in experiment [7], -5.59% (inactive); in experiment [8] it was -9.38% (inactive). The inhibition of aggregation in experiment [2] was 6.2% (inactive). Besides, the nuclei count in experiment [2] turned out to be 98.3%; in experiment [3], 108%. Also, the fluorescence slope in experiment [4] was -0.583 (inactive). Moreover, the NADPH fluorescence slope in experiment [5] was -5.3e-05 (inactive). The slope in experiment [6] was 0.00574 (inactive).

As for `CCCn1c(SCC(=O)Nc2ccccc2C(=O)OC)nc2c1c(=O)n(C)c(=O)n2C`, the cell count in experiment [1] stood at 576. For the same compound, the inhibition is -10.9% (inactive) in experiment [1], -152% (inactive) in experiment [3], 15.9% (inactive) in experiment [7] and 13% (inactive) in experiment [8]. Moreover, the inhibition of aggregation in experiment [2] was 20.6% (inactive). Besides, the nuclei count amounted to 95.3% in experiment [2] and 84.8% in experiment [3]. Moreover, the fluorescence slope in experiment [4] was -0.395 (inactive). Further, in experiment [5], the NADPH fluorescence slope is -7.6e-05 (inactive). Besides, the slope in experiment [6] was 0.00511 (inactive).

Source of the values: PubChem BioAssay.
